The source of these data is the supplement of paper PMC13380429.

The structures appear in SMILES notation. Unmarked numbers belong to inactive results.

In this assay the test system is Vero E6 infected with SARS-CoV-2. Kind of assay: SARS-CoV-2 infection rate relative to infected DMSO; higher = more infection, active = 60 or less. As to conditions: 24 h.
Take `Cc1cc(C(N)=O)ccc1-n1c(CCC(=O)O)ccc1-c1ccc(-n2ccnc2)cc1` (10 µM): the SARS-CoV-2 infection rate was 89%.

For `CC1(C)CCC(C)(C)c2cc(C(=O)Nc3ccc(C(=O)O)cc3)ccc21` (10 µM), the SARS-CoV-2 infection rate is 112%.

On to `O[C@@H](CN1CCNCC1)Cn1c2ccc(Br)cc2c2cc(Br)ccc21` [BAX-channel-blocker] (0.833333 µM), for which the SARS-CoV-2 infection rate was 104%.

In the case of `Cc1nc2c(c(=O)[nH]1)CSCC2` (10 µM), the SARS-CoV-2 infection rate was 114%.

Take `O=C(c1cccc(Cl)c1F)N1CCN(Cc2cccc(Nc3nccs3)n2)CC1` (0.833333 µM): the SARS-CoV-2 infection rate was 107%.

Take `COc1cc2c(N3CCN(C(=O)Nc4ccc(OC(C)C)cc4)CC3)ncnc2cc1OCCCN1CCCCC1` [tandutinib] (10 µM): the SARS-CoV-2 infection rate was 95.5%.

With `O=C1c2ccccc2-c2c(NCCc3ccccc3)c(=O)[nH]c3cccc1c23` (10 µM), the SARS-CoV-2 infection rate is 112%.

Regarding `CCN(CC)CCOC(=O)C(c1ccccc1)c1ccccc1` [adiphenine] (10 µM), the SARS-CoV-2 infection rate is 110%.

As for `O=C1C(O)=C([C@H]2CC[C@H](c3ccc(Cl)cc3)CC2)C(=O)c2ccccc21` [atovaquone] (0.833333 µM), the SARS-CoV-2 infection rate was 106%.

`C=CC(=O)Nc1cc2c(Nc3ccc(F)c(Cl)c3)ncnc2cc1OCCCN1CCOCC1` [canertinib] (10 µM): the SARS-CoV-2 infection rate was 107%.

For the compound `COc1cc(C(=O)NCCCCCC(=O)O)cc(OC)c1OC` [capobenic-acid] (10 µM), the SARS-CoV-2 infection rate is 108%.

As for `CSc1ccc([C@H]2CN3CCC[C@H]3c3ccccc32)cc1` (racemic) (10 µM), the SARS-CoV-2 infection rate is 86.5%.

`CC(=O)NC[C@H]1CN(c2ccc(N3CCN(C(=O)CO)CC3)c(F)c2)C(=O)O1` [eperezolid] (10 µM): the SARS-CoV-2 infection rate was 112%.

As for `O=c1[nH]c2cc(C(F)(F)F)c(N3CCOCC3)cc2n(CP(=O)(O)O)c1=O` (10 µM), the SARS-CoV-2 infection rate was 99%.

For `CCC[C@@H]1CC(=O)N([C@@H](CC)C(N)=O)C1` [Brivaracetam] (10 µM), the SARS-CoV-2 infection rate was 111%.

Consider `O=c1c(-c2ccc(O)cc2)coc2cc(O)cc(O)c12` [genistein] (10 µM), for which the SARS-CoV-2 infection rate is 119%.

For the compound `CC(C)(C)NCC(O)c1ccc(O)c(CO)c1` (configuration not stated) [albuterol] (10 µM), the SARS-CoV-2 infection rate is 100%.

With `O=P(O)(O)CN(CCN(CP(=O)(O)O)CP(=O)(O)O)CP(=O)(O)O` (10 µM), the SARS-CoV-2 infection rate was 104%.

Regarding `Cc1c(CC(C)(C)C(=O)O)n(Cc2ccc(Cl)cc2)c2ccc(F)cc12` (10 µM), the SARS-CoV-2 infection rate is 113%.

Take `Nc1ncnc2c1ncn2[C@@H]1O[C@H](COP(=O)(O)OP(=O)(O)OP(=O)(O)OP(=O)(O)OC[C@H]2O[C@@H](n3cnc4c(N)ncnc43)[C@H](O)[C@@H]2O)[C@@H](O)[C@H]1O` [diadenosine-tetraphosphate] (10 µM): the SARS-CoV-2 infection rate was 108%.

Regarding `Nc1nonc1/C(=N/O)Nc1ccc(F)c(Cl)c1` (10 µM), the SARS-CoV-2 infection rate was 112%.

For `CN1CC[C@@]2(C)c3cc(O)ccc3N(C)[C@@H]12` [eseroline-(-)] (10 µM), the SARS-CoV-2 infection rate was 97%.

Regarding `C[C@@H](Oc1ccc(Cl)cc1)c1ccnc2ncnn12` (10 µM), the SARS-CoV-2 infection rate is 112%.

Turning to `CC(C)(Oc1ccc(C(=O)c2ccc(Cl)cc2)cc1)C(=O)O` [fenofibric-acid] (10 µM), the SARS-CoV-2 infection rate is 97%.

Consider `CNC1CC(N)C(O)C(OC2OC(CO)C(O)C3OC4(OC(C(N)CO)C(O)C(O)C4O)OC23)C1O` (configuration not stated) [Hygromycin B] (10 µM), for which the SARS-CoV-2 infection rate was 86.5%.

For `O=C1CCc2cc(OCCCCc3nnnn3C3CCCCC3)ccc2N1` [cilostazol] (10 µM), the SARS-CoV-2 infection rate was 110%.

As to `CCCCn1c(=O)c2[nH]c(C34CC5CC(CC3C5)C4)nc2n(CCCO)c1=O` (10 µM), the SARS-CoV-2 infection rate was 100%.
